# Test results reported in PubChem BioAssay AID624483 (NMMLSC, 2012).
# The whole screen tested about 360,000 compounds, of which about 11,000 (3.1%) were called active. About 2% were inconclusive and are not listed. The list comes from a sample in which actives are over-represented; it also holds similar structures and randomly drawn compounds. Values without a mark were called inactive. Rule as the data show it: active = fluorescence intensity above about 16000; inconclusive = no clear call, values can overlap the other calls; inactive = below that.
# Assay: counter-screen for toxin protease inhibitors: compound fluorescence, primary screen, artefact control for toxin protease inhibitor project, biochemical, multiplex microsphere, HTS (AID 624483)
# Conditions: compound autofluorescence counterscreen, microsphere flow cytometry; hits give high values
row,Structure (SMILES),fluorescence intensity
1,CCCCc1ccc(S(=O)(=O)NC(=O)C2(C)CCN2C(=O)c2c(C)noc2C)cc1 (stereo not drawn),2860
2,CC1(C(=O)NCc2ccc(F)c(F)c2)Cc2c(-c3ccc4c(c3)OCO4)ccnc2O1 (stereo not drawn),2890
3,COc1cc(CNc2ncnc3c2ncn3[C@H]2CN(Cc3cccs3)C[C@@H](CO)O2)cc(OC)c1OC,2940
4,CS(=O)(=O)C1=NN2C(=N)/C(=C\c3ccc(OCCOc4ccccc4)cc3)C(=O)N=C2S1,3680
5,COC(=O)c1ccc(CSc2nncn2N)cc1,4020
6,CCC(=O)Nc1nnc(S(=O)(=O)N(CC(C)C)c2ccccc2)s1,3230
7,CC(=O)NC(C)(C)C1CC=C(C)/C(=N\O)C1 (stereo not drawn),17100 (active)
8,Cc1ccc(S(=O)(=O)N(C)c2ccc(C(=O)NCC3(N(C)C)CCCCC3)cc2)cc1,5740
9,OC(c1cc(Cl)cc(Cl)c1)c1ncc(-c2ccccc2C(F)(F)F)[nH]1 (stereo not drawn),2910
10,CN(C)C(=O)CSc1n[nH]c(-c2ccco2)n1,2630
11,CC1Cc2[nH][nH]c(=O)c2C(C2CC2)O1 (stereo not drawn),6380
12,CCCCN1C(=O)C(CC(=O)NCc2cccs2)CC(C(=O)N2CCCCCC2)=C1C (stereo not drawn),5770
13,CCNC(=O)c1cc2c(c(-c3cccc(-c4cncnc4)c3)n1)[C@H](CCO)N(C(C)=O)C2,6050
14,C=CCn1c(COc2cccc3cccnc23)nnc1SCC(=O)OC,21200 (active)
15,Cc1cc(NC(=O)CSCC(=O)NC(C)c2ccccc2)no1 (stereo not drawn),5020
16,Clc1ccc(CSc2nnc3c(n2)[nH]c2ccccc23)cc1,3690
17,COC(=O)[C@]1(Cc2ccccc2)N[C@H](CN(C)S(=O)(=O)c2ccc(F)cc2)[C@@H]2C(=O)N(Cc3ccccc3)C(=O)[C@@H]21,2850
18,O=C(CNC(=O)c1ccccc1F)c1ccc(Br)cc1,4100
19,CC(=O)c1ccc(-c2cnc3c(NC=O)cc(-c4cccc(NS(C)(=O)=O)c4)cn23)cc1,4010
20,Cc1ccc(-n2c(SCC(=O)Nc3ccc4c(c3)OCO4)nnc2-c2ccccn2)cc1,9860
21,CC(C)(C)NC(=O)CN(Cc1cccs1)C(=O)CNS(=O)(=O)c1ccccc1,22000 (active)
22,CCOc1nnc(C)c2c(C)n(-c3cccc(Cl)c3)nc12,23500 (active)
23,O=C(NC1CCCCCCC1)c1cccs1,3700
